# Unmarked numbers belong to inactive results. Active and inactive are the calls of the source.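 Rule for the calls, unless noted: active = mean inhibition above 46.68%, the untreated control wells mean plus 3 SD; inactive = the rest.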
# Test system: transactivating tegument protein VP16 (Human herpesvirus 1), Gal4-VP16 luciferase reporter
# Test: repression of VP16-driven luciferase reporter – cell-based, luminescence, high throughput, counter-screen for SRC3 inhibitor project (AID 588794; in the data active = inhibition above about 30%)
# Conditions: mammalian cells, at 3.6 µM, stronger effect = higher value
row,SMILES,inhibition
1,O=C1C=CC(=C(c2ccc(O)cc2)c2ccc(O)cc2)C=C1,47.5% (active)
2,CC1=C(C(=O)OCc2ccc3c(c2)OCO3)C(c2cccc([N+](=O)[O-])c2)NC(=O)N1 (stereo not given),42.2% (active)
3,COc1ccc(-c2cncnc2-c2ccc(OC)cc2O)cc1,36.3% (active)
4,C=CCN(CC=C)c1ncnc2[nH]ncc12,50.9% (active)
5,CCOc1ccc(/C=C2\SC(=S)N(CCCC(=O)NCCCN3CCOCC3)C2=O)cc1,10.6%
6,O=C(N/N=C/c1cc(Br)ccc1O)C(c1ccncc1)N1CCOCC1 (stereo not given),20.1%
7,CCOC(=O)c1cccc(NS(=O)(=O)c2ccc(NC(C)=O)cc2)c1,35.8% (active)
8,O=C(NC1CCCCC1)C(c1cccnc1)N(C(=O)CCl)c1cccc(Cl)c1 (stereo not given),26.8%
9,Cc1[nH]ccc2c1[nH]c1cc(=O)ccc12,39.5% (active)
10,Oc1ccc(Nc2ncnc3scc(-c4ccccc4)c23)cc1,35.8% (active)
11,CC(C)c1ccc(/C=C2\SC(=S)N(CCC(=O)N3CCCCC3CCO)C2=O)cc1 (stereo not given),-27.8%
12,COc1ccc(C(=O)C(CN2CCOCC2)c2ccccc2)cc1 (stereo not given),20.9%
13,Cc1ccc(C)c(N2CCN(C(=O)CCS(=O)(=O)c3ccc4c(c3)NC(=O)CO4)CC2)c1,16.3%
14,CS(=O)(=O)Nc1ccc(-c2cnc3cccnn23)cc1,41.6% (active)
15,Brc1ccc2ncnc(NCc3cccnc3)c2c1,44% (active)
16,NC(=O)c1sc2nc3c(c(-c4cccs4)c2c1N)CCCCC3,58.4% (active)
17,COc1ccc(-c2cn[nH]c2-c2ccc(OC)cc2O)cc1,26.5%
18,CCOc1cc(CNc2ccc3c(c2)OCCO3)cc(Br)c1OCC,20.9%
19,C=C1C(=O)OC2CC1C(O)CC(C)=CCCC(C)=CC(O)CC2C (stereo not given),42.7% (active)
20,CCCC(=O)N1CCN(c2ccc(NC(=O)c3cc4ccccc4o3)cc2Cl)CC1,5.64%

row,SMILES,inhibition
1,Cn1nc(C(F)(F)F)c(C#N)c1N1CCN(c2ccc(F)cc2)CC1,31.8% (active)
2,c1csc(C2=Nn3c(nnc3-c3ccncc3)SC2)c1,58.1% (active)
3,Cc1ccc(S(=O)(=O)c2ccc([N+](=O)[O-])cn2)cc1,-18.7%
4,Cc1ccc(/C=C2\SC(=S)N(CCCC(=O)NC3CCCC3)C2=O)cc1,14.5%
5,CN(C)C=Nc1ncc2c3ccccc3n(CCN(C)C)c2c1C#N,29.9% (active)
6,Cc1nc2c(-c3ccc(Cl)cc3)cnn2c(N)c1-c1ccc(F)cc1,24.5%
7,CCn1c2ccccc2c2cnc(N=CN(C)C)c(C#N)c21,19.6%
8,Cc1c(/C(O)=C2/C(=O)C(=O)N(CCN3CCOCC3)C2c2ccco2)cnn1-c1ccccc1 (stereo not given),5.75%
9,COc1ccc(Nc2ccnc3ccccc23)cc1,30.3% (active)
10,Cc1nn(C(C)(C)C)c(C)c1/C=N/OC(=O)Nc1ccc(Cl)c(Cl)c1,16.6%
11,COc1cc2ccccc2ccc1=NO,38% (active)
12,Clc1ccccc1C1=Nn2c(nnc2-c2ccncc2)SC1,52.6% (active)
13,C=CCn1c(C)cc(C2=NNC(=NC(C)(C)C)SC2)c1C,33.7% (active)
14,Cc1ccc2occ(/C=N/NC(=O)[C@@H](N)Cc3ccccc3)c(=O)c2c1,17%
15,CCOC(=O)c1cccc2c1-c1ccccc1/C2=N/O,23.7%
16,CCc1ccc(/C=C2\SC(=S)N(CCCC(=O)NCCCN3CCOCC3)C2=O)cc1,21.1%
17,CCn1c(Oc2ccccc2C)nc2c1c(=O)n(C)c(=O)n2C,34.7% (active)
18,C(=N\Nc1ccc2ccccc2n1)/c1ccc2c(c1)OCCO2,24.2%
19,O=C(O)C1CC=CCC1C(=O)Nc1ccc2c(c1)OCCO2 (stereo not given),-7.19%
20,CC1=C(C(=O)OCc2ccc3c(c2)OCO3)C(c2ccc(Cl)cc2)NC(=O)N1 (stereo not given),74.7% (active)

# Biological target: Nuclear receptor coactivator 1 (Homo sapiens) (UniProt Q15788)
# Test: NCOA1 GAL4-fusion reporter inhibition – cell-based, luminescence, quadruplicate, confirmation (AID 588820);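 note: 0% = DMSO wells and 100% = gossypol 36 µM treated wells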
# Conditions: HEK293 GAL4-SRC1 luciferase reporter, at 3.6 µM, stronger effect = higher value
# Nuclear receptor coactivator 1 (Homo sapiens), sequence (Q15788 whole entry, looked up, the tested form may be a part): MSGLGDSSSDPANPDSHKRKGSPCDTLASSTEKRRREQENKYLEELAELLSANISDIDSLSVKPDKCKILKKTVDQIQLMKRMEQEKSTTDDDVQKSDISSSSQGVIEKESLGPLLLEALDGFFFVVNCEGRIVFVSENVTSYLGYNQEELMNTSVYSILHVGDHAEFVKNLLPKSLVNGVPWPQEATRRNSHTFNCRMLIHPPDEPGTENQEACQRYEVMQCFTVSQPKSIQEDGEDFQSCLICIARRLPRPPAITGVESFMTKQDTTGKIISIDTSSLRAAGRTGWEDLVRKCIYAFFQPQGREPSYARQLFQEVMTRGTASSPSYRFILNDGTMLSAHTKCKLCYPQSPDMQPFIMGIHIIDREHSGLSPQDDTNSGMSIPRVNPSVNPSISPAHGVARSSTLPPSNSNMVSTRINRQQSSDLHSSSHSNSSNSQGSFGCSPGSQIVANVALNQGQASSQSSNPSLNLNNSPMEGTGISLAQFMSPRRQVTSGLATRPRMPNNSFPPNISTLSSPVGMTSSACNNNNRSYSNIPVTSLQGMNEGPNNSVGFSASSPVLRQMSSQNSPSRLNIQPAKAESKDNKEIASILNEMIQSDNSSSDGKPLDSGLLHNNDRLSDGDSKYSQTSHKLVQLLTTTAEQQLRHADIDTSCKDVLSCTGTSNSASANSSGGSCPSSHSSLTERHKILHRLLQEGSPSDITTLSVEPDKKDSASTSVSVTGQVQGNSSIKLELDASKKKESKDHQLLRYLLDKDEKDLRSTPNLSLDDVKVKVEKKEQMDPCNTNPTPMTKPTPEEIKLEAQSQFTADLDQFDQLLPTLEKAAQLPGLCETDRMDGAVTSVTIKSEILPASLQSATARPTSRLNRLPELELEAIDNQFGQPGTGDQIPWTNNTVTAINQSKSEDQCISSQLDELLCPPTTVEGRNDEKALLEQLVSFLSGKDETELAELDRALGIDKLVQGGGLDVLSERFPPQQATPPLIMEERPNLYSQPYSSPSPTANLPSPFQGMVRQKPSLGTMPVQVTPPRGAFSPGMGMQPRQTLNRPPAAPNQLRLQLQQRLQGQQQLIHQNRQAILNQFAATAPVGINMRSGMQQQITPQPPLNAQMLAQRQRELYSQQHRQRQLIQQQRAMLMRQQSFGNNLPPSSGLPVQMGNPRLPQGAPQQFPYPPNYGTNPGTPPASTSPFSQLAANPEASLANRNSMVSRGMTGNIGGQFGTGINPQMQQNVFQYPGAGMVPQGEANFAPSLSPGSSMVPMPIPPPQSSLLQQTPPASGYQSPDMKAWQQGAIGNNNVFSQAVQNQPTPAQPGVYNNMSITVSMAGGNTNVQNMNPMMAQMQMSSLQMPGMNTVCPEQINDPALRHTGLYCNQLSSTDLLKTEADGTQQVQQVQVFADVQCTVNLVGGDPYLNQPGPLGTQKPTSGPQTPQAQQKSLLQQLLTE
row,SMILES,inhibition
1,O=C1C=CC(=C(c2ccc(O)cc2)c2ccc(O)cc2)C=C1,54% (active)
2,CC1=C(C(=O)OCc2ccc3c(c2)OCO3)C(c2cccc([N+](=O)[O-])c2)NC(=O)N1 (stereo not given),65.7% (active)
3,COc1ccc(-c2cncnc2-c2ccc(OC)cc2O)cc1,57.1% (active)
4,C=CCN(CC=C)c1ncnc2[nH]ncc12,53.9% (active)
5,CCOc1ccc(/C=C2\SC(=S)N(CCCC(=O)NCCCN3CCOCC3)C2=O)cc1,22.1%
6,O=C(N/N=C/c1cc(Br)ccc1O)C(c1ccncc1)N1CCOCC1 (stereo not given),19.4%
7,CCOC(=O)c1cccc(NS(=O)(=O)c2ccc(NC(C)=O)cc2)c1,40.5%
8,O=C(NC1CCCCC1)C(c1cccnc1)N(C(=O)CCl)c1cccc(Cl)c1 (stereo not given),33.4%
9,Cc1[nH]ccc2c1[nH]c1cc(=O)ccc12,59.1% (active)
10,Oc1ccc(Nc2ncnc3scc(-c4ccccc4)c23)cc1,41%
11,CC(C)c1ccc(/C=C2\SC(=S)N(CCC(=O)N3CCCCC3CCO)C2=O)cc1 (stereo not given),10.1%
12,COc1ccc(C(=O)C(CN2CCOCC2)c2ccccc2)cc1 (stereo not given),0.8%
13,Cc1ccc(C)c(N2CCN(C(=O)CCS(=O)(=O)c3ccc4c(c3)NC(=O)CO4)CC2)c1,-0.57%
14,CS(=O)(=O)Nc1ccc(-c2cnc3cccnn23)cc1,57.5% (active)
15,Brc1ccc2ncnc(NCc3cccnc3)c2c1,55.9% (active)
16,NC(=O)c1sc2nc3c(c(-c4cccs4)c2c1N)CCCCC3,77.6% (active)
17,COc1ccc(-c2cn[nH]c2-c2ccc(OC)cc2O)cc1,46.3%
18,CCOc1cc(CNc2ccc3c(c2)OCCO3)cc(Br)c1OCC,-11.6%
19,C=C1C(=O)OC2CC1C(O)CC(C)=CCCC(C)=CC(O)CC2C (stereo not given),27.9%
20,CCCC(=O)N1CCN(c2ccc(NC(=O)c3cc4ccccc4o3)cc2Cl)CC1,-6.77%

row,SMILES,inhibition
1,Cn1nc(C(F)(F)F)c(C#N)c1N1CCN(c2ccc(F)cc2)CC1,36.7%
2,c1csc(C2=Nn3c(nnc3-c3ccncc3)SC2)c1,67.9% (active)
3,Cc1ccc(S(=O)(=O)c2ccc([N+](=O)[O-])cn2)cc1,-25.7%
4,Cc1ccc(/C=C2\SC(=S)N(CCCC(=O)NC3CCCC3)C2=O)cc1,41.5%
5,CN(C)C=Nc1ncc2c3ccccc3n(CCN(C)C)c2c1C#N,48.9% (active)
6,Cc1nc2c(-c3ccc(Cl)cc3)cnn2c(N)c1-c1ccc(F)cc1,-12%
7,CCn1c2ccccc2c2cnc(N=CN(C)C)c(C#N)c21,28.3%
8,Cc1c(/C(O)=C2/C(=O)C(=O)N(CCN3CCOCC3)C2c2ccco2)cnn1-c1ccccc1 (stereo not given),-20.6%
9,COc1ccc(Nc2ccnc3ccccc23)cc1,52.8% (active)
10,Cc1nn(C(C)(C)C)c(C)c1/C=N/OC(=O)Nc1ccc(Cl)c(Cl)c1,25.3%
11,COc1cc2ccccc2ccc1=NO,56.5% (active)
12,Clc1ccccc1C1=Nn2c(nnc2-c2ccncc2)SC1,73.9% (active)
13,C=CCn1c(C)cc(C2=NNC(=NC(C)(C)C)SC2)c1C,-25.9%
14,Cc1ccc2occ(/C=N/NC(=O)[C@@H](N)Cc3ccccc3)c(=O)c2c1,15.7%
15,CCOC(=O)c1cccc2c1-c1ccccc1/C2=N/O,46.5%
16,CCc1ccc(/C=C2\SC(=S)N(CCCC(=O)NCCCN3CCOCC3)C2=O)cc1,35.1%
17,CCn1c(Oc2ccccc2C)nc2c1c(=O)n(C)c(=O)n2C,51.5% (active)
18,C(=N\Nc1ccc2ccccc2n1)/c1ccc2c(c1)OCCO2,-49.9%
19,O=C(O)C1CC=CCC1C(=O)Nc1ccc2c(c1)OCCO2 (stereo not given),-47.1%
20,CC1=C(C(=O)OCc2ccc3c(c2)OCO3)C(c2ccc(Cl)cc2)NC(=O)N1 (stereo not given),69.2% (active)

# — PubChem BioAssay
